NALP1 inh: NALP1 inhibition; inhibition, % at 10 µM; hit rate 0.61% among 280,000; S. cerevisiae NALP1/ASC/caspase-1 growth, X-gal OD620, 72 h; in the data active = inhibition mostly above about 24%, no sharp cut-off; inactive = mostly below about 32%
GRIN3A LBD mod: modulates the human NR3A ligand-binding domain. NR3A LBD differential scanning fluorimetry, Tm shift; 0% = protein alone, 100% = glycine-bound protein. Tm shift relative to glycine control, % at 25 µM. hit rate 2.5% among 340,000;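 active = melting temperature shift of at least 10% of the positive control shift, at one fixed dose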
dFosB activator: enhances mouse delta FosB homodimer DNA binding | P13346 | purified delta FosB, TAMRA-CDK5 oligo fluorescence polarization; percent of positive-control signal above neutral wells | activation, % at 25 µM | hit rate 0.99% among 340,000 | AID 493131;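 active = mean activation above about 17%, with every replicate also reaching it, limit read from the data, passing the limit was not always enough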
Target sequence (P13346 whole entry, looked up): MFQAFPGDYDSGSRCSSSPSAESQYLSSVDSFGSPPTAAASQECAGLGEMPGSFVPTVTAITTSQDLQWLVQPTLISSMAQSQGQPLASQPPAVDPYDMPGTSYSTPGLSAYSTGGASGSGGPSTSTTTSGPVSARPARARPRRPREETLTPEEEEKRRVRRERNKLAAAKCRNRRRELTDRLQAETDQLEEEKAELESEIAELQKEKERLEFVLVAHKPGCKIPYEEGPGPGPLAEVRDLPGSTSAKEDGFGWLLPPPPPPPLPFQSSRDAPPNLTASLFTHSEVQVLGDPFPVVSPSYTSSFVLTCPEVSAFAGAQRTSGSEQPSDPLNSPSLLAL
UBC13 polyUb: human UBC13 polyubiquitination inhibition; P61088; UBC13 polyubiquitin chain formation, TR-FRET; inhibition, % at 20 µM; hit rate 0.47% among 330,000; in the data active = inhibition above about 45%, passing the limit was not always enough
CR mimetic SO: lowers age-related superoxide in aged yeast cells | S. cerevisiae aged cells, superoxide DHE fluorescence; active compounds read low | superoxide response (% of plate mean), % at 10 µM | hit rate 0.18% among 330,000;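 active = superoxide response under a set limit, about three screen SD below normal, cut at about 65% in these data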;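 note: yeast aged for seven days with compound at 30 °C before DHE staining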
Casp3 UBC13 ctr: inhibits human caspase-3 in UBC13 counter-screen | hit rate 4% among 1,400 | Recombinant caspase-3, Caspase-Glo 3/7 luminescence, 60 min | shares compounds with UBC13 polyUb | inhibition, % at 20 µM;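 active = mean inhibition across replicates above about 26%, limit read from the data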
UBC13 conf: human UBC13 polyubiquitin inhibition, confirmed; UBC13 polyubiquitination, TR-FRET, biochemical; hit rate 68% among 1,400; inhibition, % at 10 µM; shares compounds with UBC13 polyUb; in the data active = inhibition above about 45%
Numbers stand for hits; n = inactive; u = inconclusive; x = no result shown. Only some compounds are listed: those with a hit (about 4.3% of all), similar ones and a draw of the others.

SMILES | NALP1 inh | GRIN3A LBD mod | dFosB activator | UBC13 polyUb | CR mimetic SO | Casp3 UBC13 ctr | UBC13 conf
CCOC(=O)/C(C#N)=C1/C=CN(C)C(C)=N1 | n | n | n | n | n | x | x
CC(=O)Nc1ccc2nc(-c3ccc(Br)o3)[nH]c2c1 | n | n | n | n | n | x | x
COC(=O)[C@]1(C)N[C@H](CN(C)S(=O)(=O)c2ccc(OC(F)(F)F)cc2)[C@@H]2C(=O)N(Cc3ccccc3)C(=O)[C@@H]21 | x | n | n | n | n | x | x
CCOC(=O)c1cccc(Nc2nc(-c3cccnc3)nc3ccccc23)c1 | n | n | n | 60.3 | n | n | 70.5
Cc1nc2ccccc2n1C1CCN(CC(=O)Nc2ccccc2Br)CC1 | n | n | n | 58.5 | n | n | 74.2
CCOC(=O)c1c(NC(=O)c2ccc(C)cc2)sc2c1CC(C)(C)NC2(C)C | n | x | x | 49 | n | n | n
Clc1ccc(-c2nnc(-c3ccccc3)c(-c3c[nH]c4ccccc34)n2)cc1 | x | n | n | n | n | x | x
CN1CCN(CC/C=C2/c3ccccc3Sc3ccc(S(=O)(=O)N(C)C)cc32)CC1 | n | n | n | 55.0 | n | n | n
COc1ccc(-c2cc(C(=O)NCCCN3CCCC3=O)c3ccccc3n2)cc1 | x | n | n | 47 | n | n | 54
O=C(CC1C(=O)NCCN1Cc1ccccc1)NCCC1=CCCCC1 (configuration not stated) | n | n | n | n | n | x | x
O=C(CCN1CCN(c2ccccn2)CC1)Nc1ccc(F)cc1 | n | n | n | n | n | x | x
COc1ccc(C[C@H]2CN3C(=NC[C@@H]3Cc3ccccc3)N2CCNC(=O)CCC2CCCCC2)cc1 | n | n | n | 77.9 | n | n | 69.1
O=C(NN1C(=O)c2ccc3c4c(ccc(c24)C1=O)CC3)c1ccc(Br)cc1 | n | n | n | 57.3 | n | n | 62.7
CC(C)(C)[C@]1(O)CCN2C[C@H]3c4ccccc4CCc4cccc(c43)[C@@H]2C1 | n | n | n | n | n | x | x
COc1cc(C(=O)Nc2ccc(C)cc2)c(-n2cnnn2)cc1OC | n | n | n | n | n | x | x
N#Cc1c(N)nc(N2CCCC2)c(C#N)c1-c1ccc(Cl)cc1 | n | n | n | n | n | x | x
CN(C)c1ccc(NC(=O)CN2CCC(NC(=O)C3CCCCC3)CC2)cc1 | n | n | n | 64.3 | n | n | 82.1
NC(=O)c1c(NC(=O)C(=O)NCCCN2CCOCC2)sc2c1CCCC2 | n | n | n | 52 | n | n | 73
CCOC(=O)C1=C(COC(=O)Cc2ccccc2F)NC(=O)NC1C (configuration not stated) | x | n | n | n | n | x | x
CCCCN1C(=N)N([C@@H](CCC)CN2CCC[C@H]2CN2C(N)=NC[C@@H]2Cc2ccccc2)C[C@H]1Cc1ccccc1 | x | n | n | 54.5 | n | n | n
Cc1cc2cc(CN(Cc3ccco3)C(=S)NCC3CCCO3)c(=O)[nH]c2cc1C (configuration not stated) | n | n | n | n | n | x | x
CCOC(=O)CSc1nc(C(C)(C)C)cc(C(F)(F)F)c1C#N | n | n | n | 47.2 | n | n | n
CC[C@@H](C)[C@@H]1CN([C@@H](CN2CCC[C@H]2CN2C(N)=NC[C@H]2CC(C)C)C(C)C)C(=N)N1CCc1ccc(Cl)c(Cl)c1 | x | n | n | 73 | n | n | 86
CCOC(=O)Cn1c(=NC(=O)c2nc3ccccc3s2)sc2cc(S(N)(=O)=O)ccc21 | n | n | u | n | n | x | x
CCOC(=O)N1CCC(NC(=O)CS(=O)Cc2nc(-c3ccc(C)cc3)oc2C)CC1 (configuration not stated) | n | n | n | n | n | x | x
SMILES | NALP1 inh | GRIN3A LBD mod | dFosB activator | UBC13 polyUb | CR mimetic SO | Casp3 UBC13 ctr | UBC13 conf
Cc1ccc(NC(=O)CNCC(c2ccccc2)N(C)C)cc1F (configuration not stated) | x | n | n | n | n | x | x
Cc1cccc(C(=O)Oc2ccc(/C=N/NC(=O)Cc3ccc([N+](=O)[O-])cc3)cc2)c1 | n | n | n | 86 | n | n | 61
O=c1[nH]c(C2CCCN(S(=O)(=O)c3ccc(F)cc3)C2)nc2c1nnn2Cc1ccc(F)cc1 (configuration not stated) | n | n | n | n | n | x | x
Cc1ccc(C(=O)OCC(=O)Nc2cc(C(C)(C)C)nn2-c2ccccc2)c(O)c1 | x | n | n | n | n | x | x
Cc1cc(Cl)ccc1OCCCC(=O)NNC(=O)c1ccccc1O | x | n | n | n | n | x | x
CCn1c(=O)c2ccccc2n2c(SCC(N)=O)nnc12 | n | n | n | n | n | x | x

Screening results: PubChem, several laboratories
